CYP2C9 act: CYP2C9 (human) activation | P11712 | activation factor at 5 µM | 1.4% of 96,000 active | recombinant CYP2C9, luciferin-H conversion, luminescence; stronger effect = higher value; factor 1 = untreated enzyme, 0 = blocked;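 active = activation factor of 2 or more for CYP2C9 at a 5 µM dose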
Target sequence (P11712 whole entry, looked up): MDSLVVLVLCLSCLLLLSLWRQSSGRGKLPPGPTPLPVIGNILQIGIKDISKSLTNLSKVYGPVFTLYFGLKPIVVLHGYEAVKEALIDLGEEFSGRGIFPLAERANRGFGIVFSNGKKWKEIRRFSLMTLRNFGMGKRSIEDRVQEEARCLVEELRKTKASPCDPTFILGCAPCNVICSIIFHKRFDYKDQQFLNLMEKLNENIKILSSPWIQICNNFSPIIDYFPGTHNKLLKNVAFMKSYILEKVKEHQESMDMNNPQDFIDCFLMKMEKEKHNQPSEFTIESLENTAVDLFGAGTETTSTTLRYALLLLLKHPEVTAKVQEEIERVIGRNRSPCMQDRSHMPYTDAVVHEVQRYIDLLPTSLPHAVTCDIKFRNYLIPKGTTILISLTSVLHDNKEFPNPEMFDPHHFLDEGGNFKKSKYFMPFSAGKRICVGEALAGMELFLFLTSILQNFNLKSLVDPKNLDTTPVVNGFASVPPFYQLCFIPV
CYP2C9 inhib: inhibitors of human CYP2C9. CYP2C9 Supersomes, luciferin-H conversion, luminescence. inhibition, % at 5 µM. 20% of 96,000 active. AID 777;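 active = blocking of liver enzyme CYP2C9 beyond about 50% at 5 µM, limit read from the data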
Mac1 fbg inh: CD11b/CD18-fibrinogen binding inhibition; P05107+P11215; K562 CD11b/CD18 adhesion to fibrinogen, ATPlite luminescence; Mn2+ added to activate the integrin; inhibition, % at 10 µM; 0.54% of 93,000 active; AID 1497;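 active = primary inhibition of 50% or more at 10 µM, then 40% or more on retest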
CD11b adhes enh: increases human CD11b/CD18 adhesion to fibrinogen | P05107+P11215 | K562 CD11b/CD18 adhesion to fibrinogen, ATPlite luminescence | activation, % at 10 µM | 0.07% of 93,000 active;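 active = 10 µM primary screen giving 50% or more activity, confirmed by 40% or more on retest at that dose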
CYP2C19 inh: human CYP2C19 inhibition. 21% of 96,000 active. inhibition, % at 5 µM. CYP2C19 Supersomes, luciferin-H EGE luminescence, 30 min. AID 778. P33261;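 active = CYP2C19 inhibition above a set limit at 5 µM in the primary screen, cut at about 50% in these data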
CYP2C19 act: increases human CYP2C19 enzyme activity. recombinant CYP2C19, luciferin-H EGE luminescence; stronger effect = higher value; 0 = fully inhibited enzyme, 1 = untreated enzyme. activation factor at 5 µM. AID 1025. 96,000 tested, under 10 active. P33261;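 active = activation factor of at least 2 at 5 µM in the primary screen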
Each line names hits and unclear results; the compound was inactive in the other large screens. In the library only some 28% were active in any assay of this set; here they are far more common.

CCSc1ncc(C#N)c(=O)[nH]1	none
COc1cccc(NC(=O)NCCCN2CCN(c3ccc(F)cc3)CC2)c1	none
COc1cc(Cl)c(C)cc1NC(=O)CSC	CYP2C19 inh 52.2
Cc1nn(Cc2ccccc2)c(C)c1C(=O)OCC(=O)c1cc(C)n(C2CC2)c1C	none
COc1ccc(S(=O)(=O)Cc2ccc(C(=O)N3CCN(c4cc(Cl)ccc4C)CC3)o2)cc1	CYP2C9 inhib 84.8, CYP2C19 inh 61.2
S=c1[nH]nc(-c2cccnc2)o1	none
COc1ccc(S(=O)(=O)N(C)CC(=O)Nc2ccccc2C(F)(F)F)cc1Cl	CYP2C19 inh 53
Cc1ccccc1C(=O)NC1CCN(C(=O)N(c2ccccc2)c2ccccc2)CC1	CYP2C9 inhib 58.3 (no result: Mac1 fbg inh, CD11b adhes enh)
Cc1cc(C(=O)c2cnc(/N=C/N(C)C)s2)cc(C)c1O	CYP2C9 act 2 (no result: Mac1 fbg inh, CD11b adhes enh)
COC(CNC(=O)c1cccc2c1C(=O)N(Cc1cccnc1)C2)OC	CYP2C19 inh 50
O=C1OC(c2ccc3c(c2)OCO3)N(C(=O)c2ccc(Cl)c(Cl)c2)c2ccccc21 (configuration not stated)	CYP2C9 inhib 85.8, CYP2C19 inh 84.5
N#CCCNC(=O)Cn1c(COc2ccc(Cl)cc2)nc2ccccc21	none (no result: CYP2C9 act, CYP2C9 inhib, CYP2C19 inh, CYP2C19 act)
CCOc1ccc(CCNC(=O)COC(=O)c2cccnc2OCC)cc1OCC	CYP2C9 inhib 86.7, CYP2C19 inh 77.0
O=C(COc1cccc2ccccc12)NNC(=O)c1cccs1	CYP2C9 act 2.9
CCOC(=O)C(NC(C)=O)C(OC(C)=O)c1cccc([N+](=O)[O-])c1 (configuration not stated)	none (no result: Mac1 fbg inh, CD11b adhes enh)
CC(C)(C)n1nnnc1C(c1cccc(C#N)c1)N1CCC(Cc2ccccc2)CC1 (configuration not stated)	CYP2C9 inhib 83.3, CYP2C19 inh 65.8 (no result: Mac1 fbg inh, CD11b adhes enh)
CCN(CC)S(=O)(=O)c1cccc(C(=O)Nc2cc(C)nn2-c2ccccc2)c1	none (no result: CYP2C9 act, CYP2C9 inhib, CYP2C19 inh, CYP2C19 act)
Cc1oc(-c2ccccc2F)nc1CS(=O)(=O)CC(=O)N1CCCCCC1	CYP2C9 inhib 80.7
COc1ccc(C(=O)/C=C(\N)C(F)(F)F)c(O)c1	CYP2C19 inh 60
Cc1ccc(NS(=O)(=O)c2cccc(C(=O)OCC(=O)NCc3ccco3)c2)cc1	CYP2C9 inhib 85.8, CYP2C19 inh 59.2
CC(C)NC(=O)CN1CCN(c2ncccn2)CC1	none
NS(=O)(=O)c1ccc(NCc2ccccc2OCc2ccc(F)cc2)cc1	CYP2C9 inhib 78, Mac1 fbg inh 65
COc1cc2c(cc1OC)CN(C(=O)c1cc(S(=O)(=O)N3CCOCC3)ccc1Cl)CC2	none
CCOc1cccc2cc(-c3cn4cc(C)ccc4n3)c(=O)oc12	none
CCCSc1nc(N)nc(-c2cccs2)c1C#N	CYP2C9 inhib 72.6 (no result: Mac1 fbg inh, CD11b adhes enh)
CC(=O)N=c1sc(C(C)(C)C)c(C)n1C	none
OC(CNCC1CCCO1)Cn1c2ccc(Cl)cc2c2cc(Cl)ccc21 (configuration not stated)	none (no result: Mac1 fbg inh, CD11b adhes enh)
O=C(CSc1ccc2c(c1)OCCO2)NCCc1ccc(Cl)cc1Cl	none (no result: CYP2C9 act, CYP2C9 inhib, CYP2C19 inh, CYP2C19 act)
Cc1cc2cc(CN(Cc3ccc4c(c3)OCO4)C(=O)c3ccco3)c(=O)[nH]c2cc1C	none
CCCS(=O)(=O)c1c(S(=O)(=O)CCC)c2c3ccccc3ccn2c1C(N)=O	none
CCOc1ccc(-c2nc(C)c(C(C)=O)n2O)cc1	none
CC(C)CC(=O)CN1C(=O)C2(OCCO2)c2ccccc21	none (no result: Mac1 fbg inh, CD11b adhes enh)
O=S(=O)(/N=C(/c1ccc(Cl)cc1)N1CCOCC1)c1ccc(Cl)cc1	none (no result: Mac1 fbg inh, CD11b adhes enh)
O=C(Nc1nc2c(s1)CCCC2)C1COc2ccccc2O1 (configuration not stated)	none
Cc1ccc(-n2c(-c3ccc(Br)cc3)c[n+]3c2CCc2ccc4cccnc4c2-3)cc1	none (no result: Mac1 fbg inh, CD11b adhes enh)
CCC1=NC(c2ccccc2OC)N(O)C1(C)C (configuration not stated)	none
COc1ccc2nc(NC(=O)C3COc4ccccc4O3)sc2c1 (configuration not stated)	CYP2C19 inh 57
CC(C)c1nnc(NC(=O)CCC(=O)N2CCN(c3ccccn3)CC2)s1	none (no result: Mac1 fbg inh, CD11b adhes enh)
COc1cc2c(cc1OC)CN(C(=O)CCCOc1ccc(Cl)cc1Cl)CC2	CYP2C9 inhib 57
Cc1ccc(OC(F)F)c(NC(=O)Nc2cccc(C(F)(F)F)c2)c1	none
NC12CC3CC(C1)CC(CO)(C3)O2	none
CC(C)CCN1C(=O)c2ccc(C(=O)NCC3CCCO3)cc2C1=O (configuration not stated)	CYP2C9 inhib 80.7, CYP2C19 inh 79.3
CCc1ccccc1NC(=O)c1cccc(Oc2ccc([N+](=O)[O-])cc2Cl)c1	none (no result: CYP2C9 act, CYP2C9 inhib, CYP2C19 inh, CYP2C19 act)
Oc1ccc(-c2[nH]ncc2-c2cccc3cccnc23)c(O)c1	CYP2C9 inhib 53, CYP2C19 inh 54
Cc1ccc(CNC(=O)CCS(=O)(=O)c2cccc3nonc23)cc1	none
CCCCn1c(N)c(Sc2ccc(C)cc2)c(=O)[nH]c1=O	CYP2C19 inh 53
CCOC(=O)CC(NC(=O)c1cccs1)c1ccc(OCC)cc1 (configuration not stated)	CYP2C9 inhib 65.4, CYP2C19 inh 51.8 (no result: Mac1 fbg inh, CD11b adhes enh)
COCCC(=O)N(Cc1ccc2c(c1)OCO2)C(C(=O)NC1CCCCC1)c1ccncc1 (configuration not stated)	none
O=C(CSc1nc2ncc(Br)cc2[nH]1)c1ccc([N+](=O)[O-])cc1	none (no result: CYP2C9 act, CYP2C9 inhib, CYP2C19 inh, CYP2C19 act)
Cc1cc(C)c[n+](-c2nc3ccccc3nc2[N-]S(=O)(=O)c2ccc(Cl)cc2)c1	none (no result: CYP2C9 act, CYP2C9 inhib, CYP2C19 inh, CYP2C19 act)
Cc1ccc(/C=N/n2c(-c3ccco3)n[nH]c2=S)s1	none (no result: CYP2C9 act, CYP2C9 inhib, CYP2C19 inh, CYP2C19 act)
COc1ccc(CCNc2oc(COc3ccccc3F)nc2C#N)cc1	CYP2C9 inhib 97, CYP2C19 inh 94
O=C(Oc1ccc(-c2cnc3ccccc3n2)cc1)c1ccc(Br)o1	CYP2C19 inh 58
COc1ccc(CNC(=S)N/N=C/c2ccc(OC)c(OC)c2)cc1	CYP2C9 inhib 62.8
Cc1nc2c(-c3ccc(F)cc3)c(C)nn2c(C)c1CCC(=O)NCCN1CCOCC1	none
Cc1ccc(S(=O)(=O)Cc2ccc(C(=O)N3CCN(c4ccc(F)cc4)CC3)o2)cc1	CYP2C9 inhib 73.5
CCN(c1ccccc1)S(=O)(=O)c1cc(OC)ccc1OC	CYP2C9 inhib 69.4, CYP2C19 inh 90.1
N#CC1(c2ccccc2)CCCN1C(=O)c1ccc(Br)o1 (configuration not stated)	none
N#Cc1nc(-c2cccs2)oc1NCCCN1CCOCC1	none
CCOC(=O)c1sc(NC(=O)CSc2nc(-c3ccco3)cc(C(F)(F)F)n2)c(C(=O)OC)c1C	CYP2C9 inhib 72 (no result: Mac1 fbg inh, CD11b adhes enh)
CCCCN(C)CCn1c(=S)[nH]c2ccc(N3CCOCC3)cc2c1=O	none

Screening data deposited in PubChem by Sanford-Burnham Center for Chemical Genomics.
